Shown are actives, neighbours in structure and some others; about 0.26% of the full set was active somewhere.
PKD1 inh: blocks activity of human protein kinase D1 | Q15139 | PKD1 kinase fluorescence polarization assay | inhibition, % (no concentration beside the values) | 0.056% of 200,000 active | AID 797; in the data active = inhibition above about 50%
Bcl-W Bim block: disrupts Bim peptide binding to human Bcl-W | bead-based flow cytometry | inhibition, % at 10 µM | 0.02% of 190,000 active | AID 952;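 also: 0% = bound tracer without compound and 100% = peptide blocker; higher means less fluorescent Bim peptide bound to Bcl-W beads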
Bim-Bcl-XL: human Bim-Bcl-XL interaction inhibition; Bim peptide-Bcl-XL binding, bead flow cytometry, fluorescence; inhibition, % at 10 µM; 0.04% of 190,000 active; AID 1007
Target sequence (Q07817 whole entry, looked up): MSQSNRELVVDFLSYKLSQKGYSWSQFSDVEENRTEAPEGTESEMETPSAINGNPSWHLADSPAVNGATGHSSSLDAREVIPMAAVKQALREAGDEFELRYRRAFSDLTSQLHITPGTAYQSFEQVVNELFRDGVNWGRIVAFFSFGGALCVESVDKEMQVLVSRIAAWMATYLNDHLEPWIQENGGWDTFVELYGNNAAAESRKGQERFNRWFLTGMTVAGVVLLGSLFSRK
Bcl-2 Bim block: disrupts Bim peptide binding to human Bcl-2 | Bead-based flow cytometry, Bim peptide-Bcl-2 binding | 0.06% of 190,000 active | AID 950 | P10415 | inhibition, % at 10 µM; in the data active = inhibition above about 40%; inconclusive = no clear call, values can overlap the other calls;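 also: 0% = no compound wells with probe peptide and 100% = reference peptide inhibitor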
Target sequence (P10415 whole entry, looked up): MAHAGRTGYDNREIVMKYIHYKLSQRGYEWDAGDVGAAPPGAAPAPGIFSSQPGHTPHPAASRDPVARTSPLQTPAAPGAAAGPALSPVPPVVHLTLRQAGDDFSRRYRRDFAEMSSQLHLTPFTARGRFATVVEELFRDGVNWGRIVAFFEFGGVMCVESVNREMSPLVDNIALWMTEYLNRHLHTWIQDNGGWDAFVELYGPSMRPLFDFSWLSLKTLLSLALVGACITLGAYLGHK
Bfl-1 Bim block: human Bim-Bfl-1 interaction inhibition. Q16548. Bead-based flow cytometry, Bim-Bfl-1 binding inhibition. inhibition, % at 10 µM. 0.12% of 190,000 active. AID 1008;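 also: 0% = wells without compound plus tracer and 100% = blocker peptide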
Bcl-B Bim block: disrupts Bim peptide binding to human Bcl-B. bead-based flow cytometry. inhibition, % at 10 µM. 0.073% of 190,000 active. AID 951;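 also: 0% = tracer peptide without compound and 100% = reference inhibitor peptide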
FP interf 140K: interferes with fluorescence polarization in PKD inhibitor counter-screen; shares compounds with PKD1 inh; PKD1 FP assay interference counter-screen; inhibition, % at 10 µM; 85 tested, under 10 active; call rule not given here
Active calls of the source: *; ? = inconclusive; . = no result given. Rule as the data show it, unless noted: active = inhibition above about 40%.

SMILES	PKD1 inh	Bcl-W Bim block	Bim-Bcl-XL	Bcl-2 Bim block	Bfl-1 Bim block	Bcl-B Bim block	FP interf 140K
Cc1c(N=C2C=CC(=O)c3ccccc32)c(=O)n(-c2ccccc2)n1C	1.6	10.0	2.0	16.0	53.0*	-12.0	.
CN1CCN(c2ccccc2NC(=O)c2ccc(-c3cccc([N+](=O)[O-])c3)o2)CC1	51.8*	2.0	1.0	-3.0	-13.0	0.0	-19.3
Cc1ccc(Nc2cc(C)nc(-c3ccccc3O)n2)cc1	6.7	1.0	-1.0	-3.0	-4.0	-1.0	.
CCC1=NNc2cccc3c(OC)ccc1c23	98.6*	66.0*	75.0*	64.0*	56.0*	100.0*	-4.4
O=C(NCCOC(=O)c1ccc(C(=O)OCCNC(=O)c2cccnc2)s1)c1cccnc1	104.7*	1.0	-1.0	-1.0	-2.0	-1.0	-24.6
COc1ccc(S(=O)(=O)N2CCC(n3cnc4cc(C(F)(F)F)ccc43)CC2)cc1	74.5*	-7.0	-5.0	0.0	-2.0	-6.0	-12.5
CCOc1ccc(C2NC(=O)C(C#N)=C(S)N2c2ccc(C)cc2)cc1OC (configuration not stated)	-3.0	3.0	-1.0	-3.0	-4.0	-5.0	.
COc1cc(NC(=O)c2c(F)c(F)c(F)c(F)c2F)c(OC)cc1Cl	-18.6	-2.0	-6.0	-6.0	-5.0	-7.0	.
Cc1c(C(=O)NCc2cccnc2)sc2nc(-c3ccc(F)cc3)cn12	54.5*	-7.0	-7.0	-9.0	-7.0	-9.0	-8.4
CCN(CC)CCN(C(=O)c1cccc(N2C(=O)CCC2=O)c1)c1nc2cc3c(cc2s1)OCO3	-2.5	4.0	-2.0	-2.0	-3.0	1.0	.
OC(c1ccccn1)(c1ccccn1)c1ccccn1	6.2	2.0	-3.0	-5.0	0.0	0.0	.
Cn1c(=O)oc2cc(S(=O)(=O)N3CCN(Cc4ccc5c(c4)OCO5)CC3)ccc21	79.8*	3.0	-6.0	-13.0	-16.0	-11.0	-11.3
S=c1[nH]cc(-c2ccccc2)n1-c1ccccc1Cl	-10.5	-3.0	-4.0	-12.0	-14.0	26.0	.
CC(C)CCN1CN(S(=O)(=O)c2cccs2)c2nc3ccccc3nc21	95.3*	2.0	-5.0	-5.0	-11.0	-9.0	-10.9
O=C(Nc1ccccn1)C(=O)N1CCCCC1	-11.1	.	.	?	.	.	.
Cc1ccc(C)c(C(=O)NC(C)CCc2ccccc2)c1 (configuration not stated)	-5.9	0.0	0.0	-2.0	-5.0	-5.0	.
O=C(NC1=C(Nc2ccc(Cl)cc2)C(=O)c2ccccc2C1=O)c1ccccc1	-1.1	1.0	-10.0	9.0	32.0	-6.0	.
Fc1ccc(C2=Nc3cccc4cccc(c34)N2)cc1	5.4	37.0	10.0	21.0	49.0*	0.0	.
O=C(Nc1ccc(Cl)cc1)OCc1cn(-c2ccc(Cl)cc2)nn1	107.7*	-4.0	-3.0	-2.0	-4.0	-5.0	-14.2
CCOC(=O)c1cccc(NC(=O)CCS(=O)(=O)c2cccc3nsnc23)c1	68.9*	2.0	0.0	-1.0	9.0	-1.0	-15.4
CNS(=O)(=O)c1ccc(C(C)(C)C)cc1	-2.4	-3.0	-3.0	-2.0	-7.0	-8.0	.
O=c1[nH]c(SCc2nc3ccccc3c(=O)n2-c2ccccc2C(F)(F)F)nc2ccccc12	-0.2	35.0	41.0*	23.0	34.0	16.0	.
Cc1[nH]nc2c1-c1nc3ccccc3nc1C(C)(C)C2	57.8*	0.0	0.0	0.0	0.0	0.0	-0.8
CS(=O)(=O)N1CCN(c2ccc(NC(=O)c3ccc(Br)o3)cc2)CC1	90.8*	-1.0	-1.0	0.0	-1.0	-1.0	-16.2
CCN(C(=O)COc1cc(=O)n(CC)c2ccccc12)c1cccc(Cl)c1	3.1	5.0	7.0	-1.0	-8.0	-6.0	.
SMILES	PKD1 inh	Bcl-W Bim block	Bim-Bcl-XL	Bcl-2 Bim block	Bfl-1 Bim block	Bcl-B Bim block	FP interf 140K
COCCSc1nnc(NC(=O)C2CC(=O)N(c3ccccc3)C2)s1 (configuration not stated)	-2.1	-2.0	-2.0	-4.0	-7.0	-8.0	.
CC(OC(=O)c1ccc(NS(=O)(=O)c2cccs2)cc1)C(=O)N(C)C1CCCCC1 (configuration not stated)	50.9*	0.0	0.0	-2.0	-3.0	1.0	-9.1
Cc1nn(C)c(C)c1N1C(=O)c2cccc3c(Br)ccc(c23)C1=O	10.3	0.0	7.0	10.0	1.0	0.0	.
Cc1occc1C(=O)NC(C)CCc1ccccc1 (configuration not stated)	119.0*	-1.0	-4.0	-10.0	-8.0	-10.0	-3.5
Cc1ccc(C(=O)Cn2c(NCCO)nc3ccccc32)cc1	53.2*	0.0	0.0	0.0	0.0	1.0	3.4
COc1cc2[nH]c(=O)n(Cc3ccc(C(=O)NC4CCCC4)cc3)c(=O)c2cc1OC	-1.6	-1.0	4.0	-3.0	-11.0	-7.0	.
O=c1[nH]c(SCc2nc3ccccc3n2Cc2ccccc2)nc2ccccc12	-2.1	-4.0	-6.0	0.0	-2.0	-1.0	.
CCn1nc(C)c(NC(=O)Nc2cccc(Cl)c2Cl)c1C	1.4	-3.0	-2.0	-7.0	-6.0	-3.0	.
Cc1ccc(NC(=O)CNc2ccc(Cl)cc2F)cc1	86.1*	-5.0	-7.0	-6.0	-6.0	-8.0	-15.7
Cc1cc(NCCCN)nc(-c2ccccc2O)n1	113.7*	-3.0	-1.0	-5.0	-2.0	-1.0	-17.7
O=C(Cn1c(NCCO)nc2ccccc21)c1ccccc1	-8.7	0.0	-1.0	0.0	2.0	-5.0	.
COc1ccccc1/C=C1\SC(=S)N(CCC(=O)NC2=NCCS2)C1=O	51.6*	-4.0	-6.0	0.0	0.0	-8.0	-22.4
COc1ccc(/C=C/CN2CCC(CO)(Cc3ccccc3Cl)CC2)cc1	-3.1	-3.0	0.0	-3.0	-5.0	-4.0	.
COc1ccc(-c2cnnc(N/N=C/c3ccc(O)c(O)c3)n2)cc1	52.2*	0.0	-2.0	-5.0	-11.0	-7.0	-6.0
O=C1CCCc2c1cc(C(=O)NCc1ccco1)c(=O)n2-c1ccccc1	51.6*	2.0	0.0	-6.0	-7.0	-4.0	-16.9
Cc1nn(C)c(C)c1N1C(=O)c2cccc3c(N)ccc(c23)C1=O	66.7*	-9.0	-11.0	-9.0	-4.0	-19.0	43.4
C/C(=N\Nc1ncc(Cl)cc1Cl)c1ccccn1	61.4*	0.0	7.0	7.0	7.0	-11.0	.
O=C(O)C1CCN(c2ncccn2)CC1	90.0*	0.0	0.0	-6.0	-2.0	0.0	-6.5
Cc1ccc(NC(=O)NCCCc2ccccc2)cc1	6.6	0.0	0.0	0.0	-2.0	-1.0	.
CCOc1ccc(C(=O)CC(=O)C(=O)NCCc2ccc(OC)c(OC)c2)cc1	5.9	0.0	-2.0	6.0	2.0	-3.0	.
CC1CCc2c(sc3ncn(CC(=O)N4CCCCC4)c(=O)c23)C1 (configuration not stated)	3.6	-1.0	-2.0	1.0	-7.0	-8.0	.

Bioassay records deposited in PubChem BioAssay by several laboratories.
